# Results from ChEMBL document CHEMBL1961873, “Compounds: GSK PKIS; Assays: Nanosyn kinase panel” (2012).
# How the values were obtained:
# [1] = target: Tyrosine-protein kinase SYK (Homo sapiens) (UniProt P43405); conditions: at 1 µM
# [2] = target: T1, Tyrosine-protein kinase Tec (Homo sapiens) (UniProt P42680); conditions: at 0.1 µM
# T1 sequence (whole entry): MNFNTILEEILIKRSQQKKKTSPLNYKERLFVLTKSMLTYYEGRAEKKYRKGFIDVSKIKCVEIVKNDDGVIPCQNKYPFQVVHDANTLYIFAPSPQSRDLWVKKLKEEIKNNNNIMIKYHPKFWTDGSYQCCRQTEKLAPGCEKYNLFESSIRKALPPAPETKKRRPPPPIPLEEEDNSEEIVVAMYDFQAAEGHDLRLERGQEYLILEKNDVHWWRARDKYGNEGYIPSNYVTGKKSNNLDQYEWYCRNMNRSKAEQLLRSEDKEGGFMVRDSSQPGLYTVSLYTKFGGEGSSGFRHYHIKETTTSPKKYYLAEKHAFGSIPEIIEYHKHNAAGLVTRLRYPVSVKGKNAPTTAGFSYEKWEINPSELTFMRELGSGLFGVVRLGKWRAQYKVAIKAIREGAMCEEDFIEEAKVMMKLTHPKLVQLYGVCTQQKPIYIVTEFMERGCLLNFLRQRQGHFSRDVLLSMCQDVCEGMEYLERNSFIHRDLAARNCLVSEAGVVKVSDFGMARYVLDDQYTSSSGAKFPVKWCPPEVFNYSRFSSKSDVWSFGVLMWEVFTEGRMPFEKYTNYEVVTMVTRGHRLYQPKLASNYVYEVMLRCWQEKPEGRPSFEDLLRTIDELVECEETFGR
# [3] = target: T1, Tyrosine-protein kinase Tec (Homo sapiens); conditions: at 1 µM
# [4] = target: Angiopoietin-1 receptor (Homo sapiens) (UniProt Q02763); conditions: at 0.1 µM
# Angiopoietin-1 receptor (Homo sapiens), sequence (Q02763 whole entry): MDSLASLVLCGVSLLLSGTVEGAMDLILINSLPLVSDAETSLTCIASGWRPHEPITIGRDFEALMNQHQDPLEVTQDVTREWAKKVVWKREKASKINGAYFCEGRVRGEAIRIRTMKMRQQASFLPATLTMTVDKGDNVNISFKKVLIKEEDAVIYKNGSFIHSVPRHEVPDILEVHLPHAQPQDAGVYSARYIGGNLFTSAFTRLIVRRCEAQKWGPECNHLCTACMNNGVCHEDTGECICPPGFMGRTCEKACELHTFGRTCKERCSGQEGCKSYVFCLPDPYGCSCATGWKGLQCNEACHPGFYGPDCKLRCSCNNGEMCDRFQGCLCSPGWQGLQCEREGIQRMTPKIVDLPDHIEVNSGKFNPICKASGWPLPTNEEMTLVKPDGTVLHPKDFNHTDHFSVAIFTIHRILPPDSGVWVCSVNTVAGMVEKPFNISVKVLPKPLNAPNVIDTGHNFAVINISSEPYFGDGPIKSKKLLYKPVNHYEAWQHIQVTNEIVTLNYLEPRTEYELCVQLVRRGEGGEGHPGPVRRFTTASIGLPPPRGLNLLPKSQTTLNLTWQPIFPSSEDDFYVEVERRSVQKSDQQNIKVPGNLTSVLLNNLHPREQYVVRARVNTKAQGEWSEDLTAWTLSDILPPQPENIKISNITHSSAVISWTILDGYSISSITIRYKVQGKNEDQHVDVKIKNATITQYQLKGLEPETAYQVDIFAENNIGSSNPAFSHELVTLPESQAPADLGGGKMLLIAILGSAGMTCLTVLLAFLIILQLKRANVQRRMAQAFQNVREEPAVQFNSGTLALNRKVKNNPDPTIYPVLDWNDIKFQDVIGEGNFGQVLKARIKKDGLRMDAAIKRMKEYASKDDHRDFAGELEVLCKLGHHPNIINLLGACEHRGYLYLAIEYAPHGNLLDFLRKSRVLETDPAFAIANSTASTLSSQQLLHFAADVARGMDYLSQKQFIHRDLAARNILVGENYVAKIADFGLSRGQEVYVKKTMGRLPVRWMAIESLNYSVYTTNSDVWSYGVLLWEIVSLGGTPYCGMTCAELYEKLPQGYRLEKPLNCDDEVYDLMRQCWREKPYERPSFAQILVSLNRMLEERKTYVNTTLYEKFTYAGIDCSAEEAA
# [5] = target: Angiopoietin-1 receptor (Homo sapiens) (UniProt Q02763); conditions: at 1 µM
# [6] = target: T2, Non-receptor tyrosine-protein kinase TNK1 (Homo sapiens) (UniProt Q13470); conditions: at 0.1 µM
# T2 sequence (whole entry): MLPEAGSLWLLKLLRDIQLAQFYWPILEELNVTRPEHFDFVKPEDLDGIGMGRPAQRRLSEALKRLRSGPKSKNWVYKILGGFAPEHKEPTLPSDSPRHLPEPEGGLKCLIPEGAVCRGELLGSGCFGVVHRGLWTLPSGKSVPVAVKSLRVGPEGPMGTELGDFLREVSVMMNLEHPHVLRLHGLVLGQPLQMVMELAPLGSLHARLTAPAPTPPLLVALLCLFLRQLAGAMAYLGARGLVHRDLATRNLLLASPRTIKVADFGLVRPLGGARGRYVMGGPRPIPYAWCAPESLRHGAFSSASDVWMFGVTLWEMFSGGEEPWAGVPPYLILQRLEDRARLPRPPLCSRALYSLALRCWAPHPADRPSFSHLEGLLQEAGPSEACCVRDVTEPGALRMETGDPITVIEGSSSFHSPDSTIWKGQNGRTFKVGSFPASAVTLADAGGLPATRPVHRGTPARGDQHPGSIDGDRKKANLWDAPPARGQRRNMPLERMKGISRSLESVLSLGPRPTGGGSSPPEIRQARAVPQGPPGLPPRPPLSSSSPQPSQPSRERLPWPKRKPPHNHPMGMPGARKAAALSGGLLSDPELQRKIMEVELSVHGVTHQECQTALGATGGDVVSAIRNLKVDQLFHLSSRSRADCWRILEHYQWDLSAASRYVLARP
# [7] = target: T2, Non-receptor tyrosine-protein kinase TNK1 (Homo sapiens); conditions: at 1 µM
# [8] = target: Activated CDC42 kinase 1 (Homo sapiens) (UniProt Q07912); conditions: at 0.1 µM
# Activated CDC42 kinase 1 (Homo sapiens), sequence (Q07912 whole entry, looked up): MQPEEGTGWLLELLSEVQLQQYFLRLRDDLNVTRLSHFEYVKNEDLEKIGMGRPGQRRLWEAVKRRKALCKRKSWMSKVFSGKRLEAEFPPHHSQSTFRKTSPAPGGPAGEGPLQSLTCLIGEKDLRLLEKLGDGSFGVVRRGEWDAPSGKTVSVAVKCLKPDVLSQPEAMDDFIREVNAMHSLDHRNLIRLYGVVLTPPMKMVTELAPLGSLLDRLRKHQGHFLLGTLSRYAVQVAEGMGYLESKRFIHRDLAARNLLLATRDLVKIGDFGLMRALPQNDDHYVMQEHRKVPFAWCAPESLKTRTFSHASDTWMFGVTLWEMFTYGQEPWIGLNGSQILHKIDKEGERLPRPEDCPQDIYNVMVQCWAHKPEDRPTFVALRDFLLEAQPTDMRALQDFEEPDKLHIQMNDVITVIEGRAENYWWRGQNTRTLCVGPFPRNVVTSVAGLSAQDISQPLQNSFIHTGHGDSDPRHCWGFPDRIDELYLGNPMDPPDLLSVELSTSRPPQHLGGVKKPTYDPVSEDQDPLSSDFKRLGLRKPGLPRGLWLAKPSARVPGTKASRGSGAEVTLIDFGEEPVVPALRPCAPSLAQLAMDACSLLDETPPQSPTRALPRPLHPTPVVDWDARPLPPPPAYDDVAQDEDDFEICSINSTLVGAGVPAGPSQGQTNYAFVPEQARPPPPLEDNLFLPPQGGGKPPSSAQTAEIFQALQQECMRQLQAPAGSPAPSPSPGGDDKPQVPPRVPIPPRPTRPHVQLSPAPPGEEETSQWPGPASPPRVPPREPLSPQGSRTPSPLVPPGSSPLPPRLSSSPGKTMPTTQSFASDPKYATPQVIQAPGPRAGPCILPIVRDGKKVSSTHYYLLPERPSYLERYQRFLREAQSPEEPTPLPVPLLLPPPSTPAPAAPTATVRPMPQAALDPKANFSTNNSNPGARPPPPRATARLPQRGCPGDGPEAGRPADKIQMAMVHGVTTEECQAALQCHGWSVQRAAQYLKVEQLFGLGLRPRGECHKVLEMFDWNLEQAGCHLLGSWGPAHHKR
# [9] = target: Activated CDC42 kinase 1 (Homo sapiens) (UniProt Q07912); conditions: at 1 µM
# [10] = target: High affinity nerve growth factor receptor (Homo sapiens) (UniProt P04629); conditions: at 0.1 µM;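 note: each value is a mean of replicate percent inhibition readings against TRKA kinase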
# High affinity nerve growth factor receptor (Homo sapiens), sequence (P04629 33-796 limits assumed): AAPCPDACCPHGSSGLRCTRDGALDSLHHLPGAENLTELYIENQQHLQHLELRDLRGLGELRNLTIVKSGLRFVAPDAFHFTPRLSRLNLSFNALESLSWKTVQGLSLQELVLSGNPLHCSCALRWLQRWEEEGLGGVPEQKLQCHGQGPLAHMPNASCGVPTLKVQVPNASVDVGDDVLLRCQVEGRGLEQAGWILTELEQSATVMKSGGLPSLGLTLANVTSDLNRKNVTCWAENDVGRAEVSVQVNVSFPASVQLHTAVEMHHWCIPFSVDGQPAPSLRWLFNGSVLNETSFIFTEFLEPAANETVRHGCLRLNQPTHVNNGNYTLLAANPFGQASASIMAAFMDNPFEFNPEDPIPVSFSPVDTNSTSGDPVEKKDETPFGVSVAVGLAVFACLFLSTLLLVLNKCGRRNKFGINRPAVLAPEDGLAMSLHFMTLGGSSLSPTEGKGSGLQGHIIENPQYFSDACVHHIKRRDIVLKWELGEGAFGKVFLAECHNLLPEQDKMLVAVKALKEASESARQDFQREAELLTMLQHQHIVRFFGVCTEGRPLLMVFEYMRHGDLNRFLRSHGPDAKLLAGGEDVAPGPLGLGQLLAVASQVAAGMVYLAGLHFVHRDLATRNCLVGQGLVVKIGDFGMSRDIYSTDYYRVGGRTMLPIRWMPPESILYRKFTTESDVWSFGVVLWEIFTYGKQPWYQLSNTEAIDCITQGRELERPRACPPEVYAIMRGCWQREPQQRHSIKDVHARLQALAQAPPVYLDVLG
SMILES,inhibition [1],inhibition [2],inhibition [3],inhibition [4],inhibition [5],inhibition [6],inhibition [7],inhibition [8],inhibition [9],inhibition [10]
N#Cc1c(NC(=O)c2ccc(F)cc2)sc2c1CCCC2,-0.64%,1.75%,1.25%,1.49%,2.44%,-1.86%,2.53%,0.23%,0.89%,0.08%
Cc1ccc2c(-c3ccnc(Nc4ccccc4)n3)c(-c3ccc(F)cc3)nn2n1,-4.62%,10.6%,38.1%,3.44%,17.5%,3.52%,14.2%,1.74%,7.9%,9%
CCCN1CCC(c2ccc(Nc3nc(Nc4cc(F)ccc4C(N)=O)c4cc[nH]c4n3)c(OC)c2)CC1,73.4%,2.15%,7.76%,2.84%,4.59%,46.4%,92.8%,5.57%,44.3%,1.74%
COc1cc(Nc2nccc(Nc3ccc4c(C)n[nH]c4c3)n2)cc(OC)c1OC,42.8%,23.6%,63.1%,8.4%,49.8%,43%,77.3%,10.1%,52.9%,12.2%
CCN1CCC(CC(=O)Nc2n[nH]c3nnc(-c4cccc(F)c4F)cc23)CC1,-2.27%,0.83%,2.99%,1.5%,10.3%,1.03%,4.94%,0.46%,1.64%,-1.1%
COC(=O)Nc1nc2ccc(S(=O)(=O)c3ccc(NC(=O)Nc4cc(C(F)(F)F)ccc4F)cc3)cc2[nH]1,0.05%,3.65%,2.49%,5.47%,10.9%,-0.2%,-6.28%,0.69%,0.6%,1.94%
CCn1c(-c2nonc2N)nc2cnc(Oc3cccc(NC(=O)c4ccc(N(C)C)cc4)c3)cc21,0.64%,3.07%,2.35%,2.52%,4.62%,6.05%,6.93%,0.85%,0.38%,1.37%
c1ccc(COc2ccc(Nc3ncnc4ccc(-c5ccco5)cc34)cc2)cc1,-0.46%,1.31%,3.25%,2.64%,3.4%,1.53%,5.09%,-0.27%,0.03%,-2.34%
